# Data published in PubChem BioAssay.
# The source made the active and inactive calls. How the calls were made is not given here.
# Target: Pantothenate synthetase (Mycobacterium tuberculosis (strain ATCC 25618 / H37Rv)) (UniProt P9WIL5)
# Assay: Recombinant Mtb pantothenate synthetase (PanC) inhibitors, coupled enzyme, confirmatory (AID 375);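 further: 0% = full reaction with vehicle and 100% = no enzyme background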
# Settings: coupled enzyme assay; at 10 µM, stronger effect = higher value
# Pantothenate synthetase (Mycobacterium tuberculosis (strain ATCC 25618 / H37Rv)), sequence (P9WIL5 whole entry, looked up): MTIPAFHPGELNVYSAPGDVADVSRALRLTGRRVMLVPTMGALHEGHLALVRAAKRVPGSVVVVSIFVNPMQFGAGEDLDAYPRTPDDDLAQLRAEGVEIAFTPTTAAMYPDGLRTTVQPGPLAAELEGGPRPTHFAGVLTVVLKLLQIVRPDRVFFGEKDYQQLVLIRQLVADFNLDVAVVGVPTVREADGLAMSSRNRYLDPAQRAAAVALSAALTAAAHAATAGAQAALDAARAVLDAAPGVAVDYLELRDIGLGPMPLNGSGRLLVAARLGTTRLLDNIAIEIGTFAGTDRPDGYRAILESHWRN
row,SMILES,inhibition
1,CC(C(=O)c1ccccc1)n1cnc2ccccc2c1=O (stereo not given),9% (inactive)
2,COc1ccc(OC)c(CNC(=O)CCN2C(=O)COc3ccccc32)c1,5% (inactive)
3,CCN(Cc1cc2ccccc2[nH]c1=O)S(=O)(=O)c1ccccc1,0% (inactive)
4,CCC(C)(C(=O)NC1CCCC1)N(Cc1cccs1)C(C)=O (stereo not given),2% (inactive)
5,CC(=O)Nc1ccc(N2CCN(Cc3ccccc3F)CC2)cc1,0% (inactive)
6,COCCNC(=O)C(c1ccc(C)o1)N(C(=O)c1snc(C(N)=O)c1N)c1ccc(C)cc1 (stereo not given),4% (inactive)
7,CC(C)CN(C(=O)c1ccc(=O)n(C)n1)c1nc2ccccc2s1,0% (inactive)
8,COc1ccc(S(=O)(=O)N(C)c2ccc(C(=O)N3CCOCC3)cc2)cc1,0% (inactive)
9,Nn1c(CSc2nc3ccccc3o2)nnc1CSc1nc2ccccc2o1,0% (inactive)
10,Cc1occc1C(=O)N1CCN(Cc2ccccc2)CC1,0% (inactive)
11,Cc1nn(-c2nc3ccccc3s2)c(C)c1Oc1ccccc1O,2% (inactive)
12,CC(=O)c1cccc(S(=O)(=O)NCC(c2ccco2)N2CCCCC2)c1 (stereo not given),0% (inactive)
13,CCCC1(C(=O)OC)NC(c2cc(OC)c(OC)c(OC)c2)C2C(=O)N(CC)C(=O)C21 (stereo not given),0% (inactive)
14,Nc1nc(NC(=O)c2cccs2)nn1-c1ccccc1,1% (inactive)
15,CCOC(=O)N1CCC(NC(=O)C2CCC(Cn3c(=O)[nH]c4ccccc4c3=O)CC2)CC1 (stereo not given),9% (inactive)
16,CC(C)c1cc(C(=O)Nc2cccnc2)no1,3% (inactive)
17,COc1ccc(S(=O)(=O)NCc2ccc3c(c2)OCO3)cc1C(=O)O,5% (inactive)
18,O=C(CSc1ncnc2nc[nH]c12)c1ccc(Cl)cc1,1% (inactive)
19,COc1ccc(OC)c(NC(=O)C2CCN(c3cc(-c4ccccc4)nc4ncnn34)CC2)c1,2% (inactive)
20,Cc1sc2c(c1C)CN(C1CC(C)(C)NC(C)(C)C1)CN2C(=O)c1ccco1,7% (inactive)

row,SMILES,inhibition
1,Cc1[nH]c(=O)[nH]c(=O)c1S(=O)(=O)N1CCN(c2cccc(Cl)c2)CC1,1% (inactive)
2,Cc1nnc(SCC(=O)Nc2c(Cl)cccc2Cl)[nH]c1=O,0% (inactive)
3,COC(=O)c1ccccc1NC(=O)c1noc2c1CCC2,0% (inactive)
4,COC(=O)Nc1nc2ccc(C(=O)c3ccccc3)cc2[nH]1,1% (inactive)
5,CCOc1ccccc1N1Cc2cc(C)c(C)cc2C1,0% (inactive)
6,Cc1nc2cc(NC(=O)N3c4ccccc4CC3C)ccc2o1 (stereo not given),0% (inactive)
7,Cn1c(=O)[nH]c(=O)c2c1nc(N1CCNCC1)n2Cc1cccc2ccccc12,8% (inactive)
8,Cc1cc(/C=N\O)c(C)n1-c1ccncc1,0% (inactive)
9,CCOC(=O)C1C2C=CC3(CN(Cc4ccco4)C(=O)C13)O2 (stereo not given),0% (inactive)
10,CCn1cc(C(=O)NCc2ccco2)c(=O)c2cc(F)c(N3CCN(C(=O)c4ccco4)CC3)cc21,0% (inactive)
11,Cc1cc2cc(CN(CCCN3CCOCC3)C(=O)NC3CCCCC3)c(=O)[nH]c2cc1C,2% (inactive)
12,O=S(=O)(c1ccc(OCC(O)CN2CCN(c3ccccc3)CC2)cc1)N1CCOCC1 (stereo not given),7% (inactive)
13,COc1ccc(N2CCN(C(=O)CSc3ncnc4c3cnn4-c3ccccc3C)CC2)cc1,0% (inactive)
14,O=C(c1cnn2c(C(F)F)cc(-c3ccccc3)nc12)N1CCN2CCCC2C1 (stereo not given),0% (inactive)
15,Cc1ccc(-c2nc3ccccc3[nH]2)s1,0% (inactive)
16,CCOC(=O)c1nc2sc3c(c2c(=O)[nH]1)CCCC3,0% (inactive)
17,Cn1cccc1Cc1nnc(SCC(=O)NCc2ccc(F)cc2)n1-c1ccc(F)cc1,2% (inactive)
18,Cc1ccc(-c2noc(CN3C(C)CCCC3C)n2)cc1 (stereo not given),0% (inactive)
19,Cc1ccc(S(=O)(=O)C2(C(=O)Nc3nccs3)CC2)cc1,0% (inactive)
20,CCC(NC(=O)Nc1cc(OC)c(OC)c(OC)c1)(C(F)(F)F)C(F)(F)F,3% (inactive)
